“And” between values parts separate entries of the source, which are not always exact repeats. Equal values may be shown once. The source made the active and inactive calls. How the source made its calls: active means hit-call score of the fitted dose curve at least 0.9, where 1 is the maximum; inactive means score below 0.9.
Legend:
[1] = molecular target: Paired box protein Pax-6 (Homo sapiens) (UniProt P26367); assay: ATG_Pax6_CIS: Attagene CIS-FACTORIAL HepG2 Assay for human Paired Box 6 (PAX6) (AID 2282956); settings: HepG2 CIS-FACTORIAL PAX6 reporter transcription, RNA readout; actives raise or lower the signal
Chain of Paired box protein Pax-6 (Homo sapiens) (P26367 whole entry, looked up): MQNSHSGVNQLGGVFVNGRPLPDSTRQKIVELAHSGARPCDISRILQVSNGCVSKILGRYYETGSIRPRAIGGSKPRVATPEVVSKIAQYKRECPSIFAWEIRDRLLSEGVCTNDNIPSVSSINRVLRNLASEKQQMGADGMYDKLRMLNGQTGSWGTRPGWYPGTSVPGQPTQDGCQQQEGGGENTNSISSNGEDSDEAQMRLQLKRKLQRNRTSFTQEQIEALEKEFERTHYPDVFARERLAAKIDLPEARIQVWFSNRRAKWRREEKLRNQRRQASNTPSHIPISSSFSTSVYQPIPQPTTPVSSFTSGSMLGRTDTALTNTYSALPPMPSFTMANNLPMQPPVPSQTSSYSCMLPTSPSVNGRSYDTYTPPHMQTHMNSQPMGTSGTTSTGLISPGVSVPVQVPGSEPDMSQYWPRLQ
Summary of the method: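 HepG2 cells transiently transfected with multiplexed cis-promoter reporter units (endogenous TF activity) were dosed for 24 h. Reporter mRNA was quantified by RT-PCR, 6-FAM labeling, HpaI digestion and capillary electrophoresis; bidirectional fitting versus DMSO baseline.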

[2] = ATG_PXRE_CIS: Attagene CIS-FACTORIAL HepG2 Assay for human Pregnane X Receptor Element (PXRE) (AID 2282957); settings: HepG2 Attagene CIS-FACTORIAL PXRE reporter, mRNA; actives raise or lower the signal
Summary of the method: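 Cis-element reporter mRNA in human hepatoma HepG2 cells is measured 24 h post-dosing by RT-PCR, primer-extension labeling and capillary electrophoresis; gain or loss of signal is fitted relative to DMSO.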

[3] = ATG_PPRE_CIS: Attagene CIS-FACTORIAL HepG2 Assay for human Peroxisome Proliferator-activated Response Element (PPRE) (AID 2282958); settings: HepG2 PPRE cis-element reporter, Attagene transcription factor profiling; actives raise or lower the signal
Summary of the method: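 Multiplexed reporter transcription units under cis-regulatory promoters were transfected into HepG2 cells to capture endogenous factor activity. A 24 h incubation preceded RNA isolation and fluorescent RT-PCR fragment analysis.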

[4] = ATG_RORE_CIS: Attagene CIS-FACTORIAL HepG2 Assay for human RAR-related Orphan Receptor Element (RORE) (AID 2282959); settings: HepG2 Attagene cis-factorial RORE reporter, mRNA; actives raise or lower the signal
Summary of the method: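 Fluorescence intensity of reporter-specific cDNA fragments, separated by capillary electrophoresis, gives the signal. Source: HepG2 liver cells transiently transfected with cis-element reporters and exposed 24 h; DMSO-normalized bidirectional fit.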

[5] = ATG_Sox_CIS: Attagene CIS-FACTORIAL HepG2 Assay for human SRY-box transcription factor (SOX) (AID 2282960); settings: HepG2 Attagene cis-factorial SOX reporter, mRNA; actives raise or lower the signal
Summary of the method: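 After 24 h of chemical treatment, transfected HepG2 reporter cells are lysed for total RNA. Transcript levels come from RT-PCR with labelled primer extension and capillary electrophoresis, analysed bidirectionally versus DMSO.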

[6] = ATG_SREBP_CIS: Attagene CIS-FACTORIAL HepG2 Assay for human Sterol Regulatory Element Binding (SREBP) (AID 2282962); settings: HepG2 Attagene cis-factorial SREBP reporter, mRNA; actives raise or lower the signal
Summary of the method: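 HepG2 cells transiently transfected with multiplexed cis-element reporter units report endogenous transcription factor activity. After 24 h of chemical exposure, reporter mRNA was quantified by RT-PCR, 6-FAM labelling, HpaI digestion and capillary electrophoresis; bidirectional fits used DMSO as baseline.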

[7] = molecular target: Signal transducer and activator of transcription 3 (Homo sapiens) (UniProt P40763); assay: ATG_STAT3_CIS: Attagene CIS-FACTORIAL HepG2 Assay for human Signal Transducer and Activator of Transcription 3 (STAT3) (AID 2282963); settings: HepG2, Attagene cis-factorial STAT3 reporter transcription; actives raise or lower the signal
Chain of Signal transducer and activator of transcription 3 (Homo sapiens) (P40763 whole entry, looked up): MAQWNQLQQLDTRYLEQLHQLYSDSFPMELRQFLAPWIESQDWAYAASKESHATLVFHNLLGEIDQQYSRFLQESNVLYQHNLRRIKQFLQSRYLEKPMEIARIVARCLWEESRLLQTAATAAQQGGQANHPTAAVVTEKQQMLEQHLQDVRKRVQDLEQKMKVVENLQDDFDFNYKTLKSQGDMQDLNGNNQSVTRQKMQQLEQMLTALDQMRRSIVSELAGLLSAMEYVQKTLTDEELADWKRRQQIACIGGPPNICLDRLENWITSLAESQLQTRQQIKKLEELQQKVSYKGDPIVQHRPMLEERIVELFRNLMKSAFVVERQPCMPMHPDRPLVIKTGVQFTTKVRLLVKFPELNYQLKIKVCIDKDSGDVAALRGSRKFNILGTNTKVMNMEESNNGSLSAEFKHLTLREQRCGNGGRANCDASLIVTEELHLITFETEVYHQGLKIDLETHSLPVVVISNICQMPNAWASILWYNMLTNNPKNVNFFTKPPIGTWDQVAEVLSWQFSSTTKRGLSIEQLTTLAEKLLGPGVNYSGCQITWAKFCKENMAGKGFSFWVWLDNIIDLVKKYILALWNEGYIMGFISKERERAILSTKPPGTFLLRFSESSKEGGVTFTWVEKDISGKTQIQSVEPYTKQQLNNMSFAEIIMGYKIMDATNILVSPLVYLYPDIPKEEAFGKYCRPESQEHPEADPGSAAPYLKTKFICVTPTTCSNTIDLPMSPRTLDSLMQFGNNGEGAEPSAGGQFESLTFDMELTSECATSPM
Summary of the method: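 HepG2 cells transiently transfected with cis-element-driven multiple reporter transcription units; after 24 h chemical exposure, reporter mRNA measured by RT-PCR, 6-FAM primer-extension labelling, HpaI digestion and capillary electrophoresis. Bidirectional fitting versus DMSO baseline.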

[8] = ATG_TA_CIS: Attagene CIS-FACTORIAL HepG2 Assay for human TA Basal Promoter (AID 2282964); settings: HepG2 Attagene CIS-factorial TA basal promoter reporter; actives raise or lower the signal
Summary of the method: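 Multiplexed mRNA reporter assay, HepG2, 24 h. Reporter cDNA amplified, 6-FAM primer-extended, HpaI-cut, CE-sized; DMSO = negative control and baseline.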

[9] = molecular target: Transcription factor Sp1 (Homo sapiens) (UniProt P08047); assay: ATG_Sp1_CIS: Attagene CIS-FACTORIAL HepG2 Assay for human Specificity Protein 1 (Sp1) (AID 2282961); settings: HepG2 Sp1 cis-reporter transcription, actives raise or lower the signal
Chain of Transcription factor Sp1 (Homo sapiens) (P08047 whole entry, looked up): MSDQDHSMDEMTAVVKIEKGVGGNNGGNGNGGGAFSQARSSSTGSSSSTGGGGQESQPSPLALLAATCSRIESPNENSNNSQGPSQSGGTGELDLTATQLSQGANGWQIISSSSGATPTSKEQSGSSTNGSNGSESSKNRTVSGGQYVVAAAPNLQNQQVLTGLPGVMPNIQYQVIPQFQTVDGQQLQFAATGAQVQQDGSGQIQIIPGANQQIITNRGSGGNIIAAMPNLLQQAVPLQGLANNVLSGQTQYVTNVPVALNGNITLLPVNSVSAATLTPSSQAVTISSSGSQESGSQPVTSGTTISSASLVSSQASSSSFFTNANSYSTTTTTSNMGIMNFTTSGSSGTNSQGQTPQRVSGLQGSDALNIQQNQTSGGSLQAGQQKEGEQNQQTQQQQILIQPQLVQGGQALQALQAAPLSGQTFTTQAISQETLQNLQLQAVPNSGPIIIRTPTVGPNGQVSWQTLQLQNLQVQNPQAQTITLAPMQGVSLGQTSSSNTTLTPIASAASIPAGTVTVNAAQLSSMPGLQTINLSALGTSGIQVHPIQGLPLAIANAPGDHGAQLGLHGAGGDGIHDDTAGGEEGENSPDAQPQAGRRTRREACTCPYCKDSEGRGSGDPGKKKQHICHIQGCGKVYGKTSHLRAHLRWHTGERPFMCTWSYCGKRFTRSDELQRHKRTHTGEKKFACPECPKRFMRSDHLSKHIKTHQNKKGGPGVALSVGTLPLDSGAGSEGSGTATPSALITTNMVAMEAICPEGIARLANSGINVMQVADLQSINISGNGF
Summary of the method: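 Sp1-driven reporter mRNA, read as capillary electrophoresis fluorescence after RT-PCR, in transiently transfected HepG2 cells dosed for 24 h; signal change in either direction relative to DMSO.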

Measured: AC50

OCC(F)(F)OC(F)(F)C(F)(F)OC(F)(F)C(F)(F)OC(F)(F)CO
inactive: [1] | [3] | [4] | [5] | [6] | [7] | [8]
active: [2] 13.9 µM

Nc1ccc2ccccc2c1
inactive: [1] | [2] | [4] | [5] | [7] | [8]

CCCCN(CCCC)N=O
inactive: [1] | [4] | [5] | [9] | [6] | [7] | [8]
active: [2] 42.7 µM

Clc1ccc(Oc2ccccc2)cc1
inactive: [1] | [2] | [4] | [5] | [9] | [6] | [7] | [8]

O=NN1CCCC1
inactive: [1] | [2] | [3] | [4] | [5] | [6] | [7] | [8]

O=P(OCC(Br)CBr)(OCC(Br)CBr)OCC(Br)CBr (stereo not drawn)
active: [1] 19.6 µM | [2] 0.0674 µM | [6] 22.9 µM | [8] 11.8 µM
inactive: [3] | [5] | [9] | [7]

c1nc[nH]n1
inactive: [1] | [3] | [4] | [5] | [7] | [8]
active: [2] 59.3 µM

C=C(C)C(=O)OCC1CO1 (stereo not drawn)
inactive: [1] | [2] | [3] | [4] | [5] | [9] | [7] | [8]

CCOP(=S)(OCC)SCn1nnc2ccccc2c1=O
inactive: [1] | [4] | [5] | [9] | [7] | [8]
active: [2] 0.673 µM

FC(F)(F)c1ccc(Cl)cc1
inactive: [1] | [2] | [4] | [5] | [9] | [7] | [8]

CCNc1nc(Cl)nc(NC(C)(C)C)n1
active: [2] 6.16 µM
inactive: [1] | [4] | [5] | [9] | [7] | [8]

CCOP(=S)(NC(C)C)Oc1ccccc1C(=O)OC(C)C (stereo not drawn)
active: [2] 0.699 µM | [4] 46.6 µM
inactive: [1] | [5] | [9] | [7] | [8]

Cc1ccc(C(=O)Cl)cc1
inactive: [1] | [2] | [4] | [5] | [6] | [7] | [8]

CC(C)(C)c1ccc(O)cc1
inactive: [4] | [7] | [8]
active: [1] 174 µM | [2] 26 µM | [5] 175 µM | [9] 175 µM | [6] 26.8 µM

CCOS(=O)(=O)OCC
inactive: [1] | [2] | [4] | [5] | [6] | [7] | [8]

CCCCOCC1CO1 (stereo not drawn)
inactive: [1] | [2] | [3] | [4] | [5] | [9] | [7] | [8]

CCC(C)(C)c1ccc(O)cc1
inactive: [1] | [4] | [5] | [9] | [7] | [8]
active: [2] 9.13 µM | [6] 20 µM

O=C(O)C(F)(F)OC(F)(F)C(F)(F)OC(F)(F)C(=O)O
inactive: [1] | [2] | [3] | [4] | [5] | [6] | [7] | [8]

O=C(O)C(Cl)Cl
inactive: [1] | [2] | [4] | [5] | [9] | [6] | [7] | [8]

CCCCN(CCCC)SN(C)C(=O)Oc1cccc2c1OC(C)(C)C2
active: [2] 8.93 µM
inactive: [1] | [3] | [4] | [5] | [9] | [7] | [8]

CCC1(c2ccccc2)C(=O)N=C(O)NC1=O (stereo not drawn)
active: [2] 100 µM
inactive: [1] | [4] | [5] | [6] | [7] | [8]

N#Cc1cc([N+](=O)[O-])ccc1N
inactive: [1] | [2] | [4] | [5] | [9] | [6] | [7] | [8]

COP(=O)(O)OC
inactive: [1] | [4] | [5] | [9] | [7] | [8]
active: [2] 32.8 µM

CO/N=C(/C(=O)OC)c1ccccc1COc1ccccc1C
active: [1] 70.1 µM | [2] 4.57 µM | [4] 36.5 µM
inactive: [5] | [9] | [6] | [7] | [8]

O=C(O)C(F)(F)OC(F)(F)C(F)(F)OC(F)(F)F
inactive: [1] | [2] | [4] | [5] | [6] | [7] | [8]
active: [3] 96.5 µM and 114 µM

COP(=O)(CCC(=O)NCO)OC
inactive: [1] | [2] | [4] | [5] | [6] | [7] | [8]

CC(Cl)(Cl)C(=O)O
inactive: [1] | [2] | [3] | [4] | [5] | [9] | [7] | [8]

CN(C)C(=O)Cl
inactive: [1] | [2] | [4] | [5] | [6] | [7] | [8]

c1ccc2c(c1)sc1ccccc12
inactive: [1] | [2] | [3] | [4] | [5] | [6] | [7] | [8]

ClC(Cl)(Cl)c1ccccc1
inactive: [1] | [4] | [5] | [9] | [6] | [7] | [8]
active: [2] 62.9 µM

CCOP(=S)(OCC)SCSCC
active: [2] 11.7 µM | [3] 176 µM
inactive: [1] | [5] | [9] | [6] | [7] | [8]

ClC(Cl)c1ccccc1
inactive: [1] | [2] | [4] | [5] | [9] | [6] | [7] | [8]

CCCCOCCOP(=O)(OCCOCCCC)OCCOCCCC
inactive: [1] | [4] | [5] | [9] | [6] | [7] | [8]
active: [2] 1.04 µM and 62.9 µM

CCCCC(CC)COC(=O)c1c(Br)c(Br)c(Br)c(Br)c1C(=O)OCC(CC)CCCC (stereo not drawn)
inactive: [1] | [4] | [5] | [9] | [6] | [7] | [8]
active: [2] 19.9 µM

O=S(=O)(F)C(F)(F)C(F)(F)C(F)(F)C(F)(F)C(F)(F)C(F)(F)C(F)(F)C(F)(F)F
inactive: [1] | [2] | [4] | [5] | [9] | [6] | [7] | [8]

NNC(N)=S
inactive: [1] | [2] | [3] | [4] | [5] | [6] | [7] | [8]

Cc1ccc(O)cc1C
inactive: [1] | [2] | [4] | [5] | [9] | [6] | [7] | [8]
